According to ChEMBL document CHEMBL3988442, “University of Dundee, Small-Polar-MMV Screening Library” (2021):
The campaign covered roughly 67,000 compounds. About 300 (0.45%) showed an effect of 50% or more. Many of the other results were omitted from the sample, so strong results are more common in it than they were.

Target: Polyketide synthase Pks13 (Mycobacterium tuberculosis (strain ATCC 25618 / H37Rv)) (UniProt I6X8D2)
Experiment: Mycobacterium tuberculosis Polyketide synthase 13 Thioesterase (PKS13)
Assay type: functional
Parameters: scale not given: in the data most compounds retested in dose-response had high values
Conditions: 30 µM

Polyketide synthase Pks13 (Mycobacterium tuberculosis (strain ATCC 25618 / H37Rv)), sequence (I6X8D2 whole entry): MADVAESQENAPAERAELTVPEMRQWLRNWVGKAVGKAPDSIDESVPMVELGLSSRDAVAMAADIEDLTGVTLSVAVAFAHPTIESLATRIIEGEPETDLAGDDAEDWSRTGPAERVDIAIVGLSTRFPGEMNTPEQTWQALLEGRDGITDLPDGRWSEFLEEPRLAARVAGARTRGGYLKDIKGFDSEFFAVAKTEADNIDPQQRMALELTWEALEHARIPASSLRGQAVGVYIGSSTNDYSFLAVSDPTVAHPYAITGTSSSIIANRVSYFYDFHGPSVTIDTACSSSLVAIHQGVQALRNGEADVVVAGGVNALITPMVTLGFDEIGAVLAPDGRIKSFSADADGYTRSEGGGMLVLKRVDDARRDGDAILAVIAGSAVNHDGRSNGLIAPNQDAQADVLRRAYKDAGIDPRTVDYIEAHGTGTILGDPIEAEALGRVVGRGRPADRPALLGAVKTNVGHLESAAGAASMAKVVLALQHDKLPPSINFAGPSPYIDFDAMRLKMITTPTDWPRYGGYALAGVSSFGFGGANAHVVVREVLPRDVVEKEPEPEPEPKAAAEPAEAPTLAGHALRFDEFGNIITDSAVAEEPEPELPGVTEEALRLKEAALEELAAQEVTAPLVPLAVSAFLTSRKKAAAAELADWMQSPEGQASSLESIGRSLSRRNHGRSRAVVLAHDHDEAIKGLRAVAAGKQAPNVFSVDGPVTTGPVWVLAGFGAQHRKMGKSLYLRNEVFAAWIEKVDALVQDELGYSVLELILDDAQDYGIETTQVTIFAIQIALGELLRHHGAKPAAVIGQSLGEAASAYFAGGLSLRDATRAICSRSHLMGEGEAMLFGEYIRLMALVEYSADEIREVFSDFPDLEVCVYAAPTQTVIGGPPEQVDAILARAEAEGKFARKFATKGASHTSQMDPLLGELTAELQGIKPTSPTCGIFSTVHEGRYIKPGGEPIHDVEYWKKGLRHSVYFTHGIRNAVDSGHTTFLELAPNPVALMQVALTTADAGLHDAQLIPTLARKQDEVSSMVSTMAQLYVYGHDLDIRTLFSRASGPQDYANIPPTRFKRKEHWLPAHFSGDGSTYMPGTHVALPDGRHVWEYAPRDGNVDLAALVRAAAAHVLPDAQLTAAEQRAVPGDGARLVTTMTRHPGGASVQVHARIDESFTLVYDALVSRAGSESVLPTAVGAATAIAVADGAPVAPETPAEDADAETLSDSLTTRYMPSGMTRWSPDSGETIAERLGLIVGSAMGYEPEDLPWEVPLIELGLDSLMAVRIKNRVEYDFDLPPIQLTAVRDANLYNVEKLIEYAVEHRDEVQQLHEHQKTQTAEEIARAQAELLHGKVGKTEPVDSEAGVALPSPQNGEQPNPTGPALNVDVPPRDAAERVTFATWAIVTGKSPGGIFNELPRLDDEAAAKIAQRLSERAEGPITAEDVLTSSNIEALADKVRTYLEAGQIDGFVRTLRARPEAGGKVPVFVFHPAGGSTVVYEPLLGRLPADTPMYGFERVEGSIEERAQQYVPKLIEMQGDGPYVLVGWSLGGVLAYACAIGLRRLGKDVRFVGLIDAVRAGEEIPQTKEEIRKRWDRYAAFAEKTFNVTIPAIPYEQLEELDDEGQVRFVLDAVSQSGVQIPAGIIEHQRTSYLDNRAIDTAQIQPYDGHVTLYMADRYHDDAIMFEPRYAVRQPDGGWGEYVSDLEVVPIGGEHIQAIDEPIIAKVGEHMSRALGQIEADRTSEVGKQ

Compound	Percent Effect [%]
Cc1nnc(N2C[C@@H](OCC3CCCC3)[C@H]3OCCC[C@H]32)s1	-34.8
Cn1nccc1CCC(=O)N1CCCC(c2cnccn2)C1 (stereo not given)	54.2
COC(=O)CNC(=O)c1nc(-c2ccccc2OC)c2cnccn12	118
Cn1cc(-c2ccnc(NCC3CC3)n2)cn1	-14.8
CN1CCS(=O)(=O)[C@@H]2CCN(C(=O)c3ccccc3)CC[C@@H]21	-9.08
Cn1cnc2c1C(COCC1CCOCC1)CN(Cc1ccccn1)C2 (stereo not given)	-19.7
N#Cc1nccnc1N1CCC(CSc2ccccc2)C1 (stereo not given)	53.9
Cn1cc(CN2C[C@@H]3COC[C@@H](C(=O)N4CCCCO4)[C@@H]3C2)cn1	-30.5
Cc1nc2c(c(N(C)C)n1)CCN(C(=O)c1ccc(N)nc1)C2	-0.177
CCc1nc2n(n1)CC(NCc1cnc(-c3ccccc3)nc1)CC2 (stereo not given)	-15
CCc1cc(C(=O)N2CCC(c3cc4ncccc4cn3)CC2)on1	16.1
CO[C@@H]1CCN(S(=O)(=O)N(C)C)[C@@H]2CN(Cc3ccncc3)C[C@@H]21	-11
CCCN1CCN(C(=O)c2cc[nH]n2)[C@H]2CS(=O)(=O)C[C@H]21	-8.12
Cc1nnc2n1CCN(C(=O)c1cc3cc(F)ccc3[nH]1)C2	-0.338
Cn1ccc(C(=O)NCc2cccc(NC(=O)C3CCC3)c2)cc1=O	107
C[C@H]1C[C@H]2CN(S(=O)(=O)c3ccc(F)cc3)CC[C@@H]2O1	-20.4
CN(C)C(=O)c1cnc(-c2ccc3c(c2)OCO3)s1	70.4
COc1ccc(C(=O)Nc2cccc(SC)c2)c(OC)n1	-19.8
Cc1cc(NCc2cccc(C#N)c2)ccc1Br	58.5
CCC(O)CN1CCN(C(=O)c2ccc(N(C)C)nn2)CC1 (stereo not given)	5.36
CCC1(CC)Cc2ccccc2-c2nc(NCCCO)[nH]c(=O)c21	88.8
Cc1noc([C@@H]2C[C@H]3OCC[C@H]3N(S(=O)(=O)c3cccnc3)C2)n1	56.3

Compound	Percent Effect [%]
CS(=O)(=O)N1CCO[C@@H]2CN(C(=O)C3CCOC3)CC[C@@H]2C1 (stereo not given in full)	-9.9
Cc1nc2cc(C3CCN(C(=O)c4ccccn4)CC3)nn2c(O)c1C	-23.4
CCCn1c(N2CCCCC2)nc2c(C)nn(C)c2c1=O	14
CCN(CCC(F)(F)F)C(=O)Nc1cccc(N2CCOCC2)c1	-2.57
Cn1ncc2c1CN(Cc1ccc(F)cc1)CC2COCC1CC1 (stereo not given)	-20.5
Fc1cnc(N2CC[C@@H](N3CCOCC3)[C@@H]2Cc2ccncc2)nc1	-11.8
CO[C@@H]1CCN(Cc2cnn(C)c2)[C@@H]2CN(Cc3ccco3)C[C@@H]21	-33
CO[C@@H]1CC[C@@H](N(C)C(=O)c2cn3cc(C)ccc3n2)[C@H]1O	-0.591
NC(=O)C1CCCN1C(=O)c1cc(C2CC2)nc2ccc(F)cc12 (stereo not given)	-9.51
COc1cccc(-c2noc(-c3ccc(NCC(C)O)nc3)n2)c1OC (stereo not given)	30.5
CCS(=O)(=O)NCC1CCN(c2cnccn2)CC1	-18.7
Cc1ccc(C(=O)N2C[C@H](OCc3cccnc3)[C@H]3COC[C@H]32)cn1	-11.8
O=C(COC1CCCC1)N1C[C@@H]2COC[C@]2(COc2cccnc2)C1	-18
CNc1cncc(C2CCCN2C(=O)Cn2c(=O)oc3ccccc32)n1 (stereo not given)	130
Cn1nccc1NC(=O)c1cccc(CN2C[C@H]3CC[C@@H](C2)N3)c1	-14.8
CNS(=O)(=O)c1csc(C(=O)N(C)Cc2ccccc2C)c1	51.6
CCOC(=O)CNC(=O)NCc1cc(C)n(-c2ccc(OC)cc2)c1C	10.9
Cc1ncnc2c1CCN(C(=O)c1cccnc1)CC2	-18.2
Cc1cccc(OC2CCN(c3nccnc3C#N)CC2)n1	85.3
Cc1ccc(C)c(-n2ncc(C(=O)NCC3COC(C)(C)O3)c2N)c1 (stereo not given)	66.6
O=C1[C@@H]2CN(Cc3cc4ccccc4o3)C[C@]2(C(=O)O)CN1CC1CC1	-17.7
COCCN1C(=O)CC[C@@H]2[C@@H]1CCN2Cc1c(C)noc1C	2.01

Compound	Percent Effect [%]
Cc1nc(-c2ccc(Cl)s2)sc1C(=O)NCCCC(N)=O	54.9
Cc1cc(C)c2cc(CNC(C)C)c3nn(C)c(=O)n3c2c1	52.3
CC1(C)Cc2ccccc2-c2nc(NCCO)[nH]c(=O)c21	88.1
O=C(CC[C@@H]1CCCN2CCCC[C@H]12)NCCc1nc(O)cc(O)n1	-3.34
COCCN1C[C@H]2CCN(C(=O)c3cc(C)on3)CC[C@H]2S1(=O)=O	-423
O=c1ccc2c(n1Cc1ccncc1)CCN(Cc1ccoc1)CC2	6.04
O=C1CC(c2ccc(O)cc2)c2sc(C(=O)O)c(-c3ccccc3)c2N1 (stereo not given)	-18.2
COc1ccc(-n2nnnc2C(C)(C)Nc2ccc(C)cc2C)cc1	-14.4
Cc1nnc(C[C@@H]2COC[C@H]3CN(C(=O)c4ccco4)C[C@@H]23)o1	-27.6
Cc1ccc(CN2C[C@@H]3[C@@H](C(=O)NCC(C)C)CCS(=O)(=O)[C@@H]3C2)cc1	-36.5
CC(=O)N1CCCN(C(=O)NC(C)c2csc3ccccc23)CC1 (stereo not given)	-15.4
O=C(c1cnccn1)N1CCN2C[C@H](Oc3cccnc3)C[C@H]2C1	-12.6
Cc1cccc(CN2C[C@@H]3CN(C(=O)c4ccco4)C[C@@H]3C2=O)c1	-32.5
COc1cc(/C=C/c2ncc(C(=O)O)s2)cc(Cl)c1O	64.9
NC(=O)CCSc1ccccc1NCc1ccc(Cl)s1	75.8
Cc1noc(C)c1CN1C[C@@H]2CN(C(=O)c3cnccn3)C[C@@H]2C1	-42.1
CC(C)CNC(=O)c1cc(C2CC2)nc2c1c(C1CCCN1)nn2C (stereo not given)	-19.7
Cc1cnn(CC2CCCN2Cc2cc(=O)n3ccccc3n2)c1 (stereo not given)	2.94
c1cc(CN2C[C@H](OCC3CCOCC3)[C@H]3COC[C@H]32)cs1	1.55
Cc1noc(C)c1C(=O)N1C[C@H]2CC[C@@H]1CN(c1cnccn1)C2	-13.5
CNC(=O)CC1CC2(CCN(c3ncccn3)CC2)c2ccccc21 (stereo not given)	-25.9
CC(=O)N1CCCC(c2ccc(Br)cn2)C1 (stereo not given)	-6.19

Compound	Percent Effect [%]
CC(C)NC(=O)NC(C)c1nc(-c2ccccc2)cs1 (stereo not given)	0.666
CC(C1CC1)N(C)C(=O)c1cnc(-c2ccc3c(c2)OCO3)s1 (stereo not given)	-13
Cc1ccccc1-n1cc(CN(C)C[C@@H]2CCCN3CCCC[C@H]23)cn1	-16.8
CCN(C(=O)c1cnc(-c2ccc3c(c2)OCO3)s1)C1CC1	28.9
Cc1cc(C)n(-c2nc(C(=O)NCCS(=O)(=O)N3CCCCC3)cs2)n1	16
CN(C)S(=O)(=O)N1C[C@H]2CCC[C@@]2(COCc2cccnc2)C1	-34
CCn1ncc2c1C(COCC1CC1)CN(C(=O)c1cccs1)C2 (stereo not given)	-31.9
Cc1cc(C)n(CCN(C)c2ccc(-c3nc(C4CC4)no3)cn2)n1	0.156
Cn1cccc1C(=O)N1C[C@H]2CC[C@@H]1CN(Cc1cscn1)C2	-21.5
CN(CCC(F)(F)F)C(=O)c1nc(S(C)(=O)=O)n2ccccc12	-23
CCS(=O)(=O)N1CCc2cc(C(=O)NC)c(NCC3CC3)nc2CC1	23.6
CS(=O)(=O)N1CCCC1c1cccc(Cc2ccccc2F)n1 (stereo not given)	51.8
CCCN1CCN(C(=O)c2cnccn2)[C@H]2CS(=O)(=O)C[C@H]21	-4.16
c1cncc(CO[C@H]2CC[C@H]3[C@@H]2OCCN3C2CCOCC2)c1	2.72
CC(C)c1nccc([C@@H]2C[C@@H]3CCN(Cc4ccco4)C[C@H]3O2)n1	-17.2
Cc1ccc(N2C[C@@H]3OCCN(CC4CC4)[C@@H]3C2)nn1	0.27
CC(=O)N1[C@@H](C(=O)NCC2CC2)C[C@@H]2CN(Cc3ccco3)C[C@@H]21	-5.84
Cn1ccnc1CN1CCN2C[C@H](Oc3cccc(F)c3)C[C@H]2C1	23.6
CSCc1ccc(N2CCC(C(O)Cc3ccccc3)CC2)nc1 (stereo not given)	101
CCc1nc(C2CCCN2C(=O)c2nccnc2N)no1 (stereo not given)	29.6
O=C1[C@@H]2CCN(C3CCOCC3)C[C@@H]2OCCN1Cc1cccnc1	-7.59
Cc1cc(NCc2cccc(C#N)c2)ccc1C(N)=O	-10.5

Compound	Percent Effect [%]
CN(C)c1ncnc2c1CCN(C(=O)c1cccnc1)CC2	61.9
Cc1nn(C)cc1C1=NS(=O)(=O)N(C)C(C(=O)Nc2ccc(Br)cc2)=C1	57.7
CCc1ccc(CN2CC[C@H]3C[C@H](c4nnc(C)[nH]4)O[C@@H]3C2)o1	32
Cc1cccc(OC2CCN(c3ncc(C#N)cc3Cl)CC2)n1	26.2
CC(=O)N1CC[C@H]2OCC[C@@H](C(=O)Nc3cccnc3C)[C@H]2C1	5.14
Cc1cccc(CNc2cncc(-n3cccn3)n2)c1	-60.2
CC(C)N1CCCC(c2cc(C(F)(F)F)nc3nccn23)C1 (stereo not given)	24.5
O=C(c1ccco1)N1CCC(n2nc(-c3ccco3)ccc2=O)CC1	10.8
Nc1nc2c(c(=O)[nH]1)CCN(C(=O)c1cccc3nccnc13)C2	2.77
c1cc(CN2C[C@@H]3OCCN(CC4CCCO4)[C@@H]3C2)cs1 (stereo not given in full)	-16.8
CCOCc1ccc(CNc2cncc(-n3cccn3)n2)cc1	-10.5
COCCCNC(=O)c1cn(C(C)(C)C)c2ncccc12	0.73
CC(C)OCc1ncn2c1CN(Cc1nccs1)CCC2	54.5
CN(C)C(=O)CN1C[C@@H]2CC[C@H](C1)N(C(=O)Cc1ccccc1Cl)C2	-15.3
CNC(=O)CN1CCO[C@H]2CN(C(=O)C3CC3)C[C@H]21	-29
CCNc1nc(-c2cccnc2)c(-c2ccnc(NS(C)(=O)=O)n2)s1	17.5
Cc1ccc2nc(C(=O)N(C)[C@@H]3CC[C@@H](N4CCCC4)[C@@H]3O)cn2c1	61.6
CN1C(=O)C[C@@H]2[C@@H]1CCN2S(=O)(=O)Cc1ccccc1	-11.3
O=C(CC(F)(F)F)N1C[C@H]2CN(CC3CC3)C(=O)[C@H]2C1	-30.7
FC(F)(F)c1cc(C2CCN(c3cnccn3)CC2)n2ccnc2n1	18.1
O=C(NC1CC1)[C@H]1C[C@H]2OCC[C@H]2N(Cc2cccnc2)C1	1.16
O=C(Nc1cccnc1)[C@H]1COC[C@H]2CN(C3CCCC3)C[C@H]21	-10.2
